The results in this text go back to PubChem BioAssay (NCI).

The panel holds about 79,000 compounds, 15% with a hit somewhere; the sample as a whole holds those more often. Values without a mark were called inactive. Active and inactive are the calls of the source. Cut-off read from the data, not from the text of the source: active = growth inhibition above about 70%; inactive = the rest.

The test is described as follows: NCI Yeast Anticancer Drug Screen. Data for the mlh1 rad18 strain (AID 175). To be noted: S. cerevisiae mlh1 rad18 strain growth inhibition; at 50.0 µM; stronger effect = higher value. In a few lines:
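Growth inhibition of the yeast strain was measured after compound exposure and expressed relative to vehicle-treated controls. The strain carries defined defects in DNA damage repair.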
Consider `Oc1ccc2c(c1)CCC2`, for which the growth inhibition was -19.6%.
On to `Cc1ccc(S(=O)(=O)N2CC(CCl)N(S(=O)(=O)c3ccc(C)cc3)CC2CCl)cc1` (stereo not given), for which the growth inhibition was 20.9%.
Regarding `CC/C(CC(=O)CCC(=O)Nc1ccccc1[N+](=O)[O-])=N/NC(=O)C[n+]1ccccc1`, the growth inhibition was -12.7%.
`c1cnc(NC(Nc2cnccn2)C2CCCCC2)cn1`: the growth inhibition was 1.35%.
On to `CC(=O)Oc1cccc2c(/C=N/NC(N)=S)ncc(C)c12`, for which the growth inhibition was 90.3% (active).
Turning to `COC(=O)c1cc(Cl)ccc1NC(=O)C1CCCCC1`, the growth inhibition is 36%.
Then `O=C1/C(=C/c2ccccc2)CN(C(=O)CCN2CCOCC2)C/C1=C\c1ccccc1`, with 86.8% (active).
`Cn1c(=O)ccc2c(=O)c3c(ccc4ccccc43)oc21`: the growth inhibition was -23.9%.
Then `c1ccc(-c2nnc(-c3ccccc3)c3nonc23)cc1`, with -22.3%; and `NC(Cc1ccc(OC(c2ccccc2)c2ccccc2)cc1)C(=O)O` (stereo not given), with 28.8%.
Then `CCOC1(c2ccccc2)c2ccccc2Sc2ccccc21`, with 16.3%; and `CC(=O)OC(C)C1CCCC1OC(C)=O` (stereo not given), with -22.5%.
Regarding `O=c1[nH]cnc2c(COCCO)c[nH]c12`, the growth inhibition was -20.9%.
On to `COc1ccccc1C1OC2=C(Nc3ccc([N+](=O)[O-])cc3N2)C1=O` (stereo not given), for which the growth inhibition was 28.1%.
As to `COc1cccc(C2c3cc4c(cc3OC(N3CCCCC3)C2C)OCO4)c1O` (stereo not given), the growth inhibition was 0.1%.
With `CCC/C=N/NC(=O)c1ccc(OC)cc1`, the growth inhibition was -4.7%.
In the case of `O=C1CCC2c3ccccc3NCN12` (stereo not given), the growth inhibition was -31.8%.
In the case of `Cn1c(NC(=O)C(=O)NC23CC4CC(CC(C4)C2)C3)nc2ccccc21`, the growth inhibition is 8.55%.
For the compound `CCCc1[nH]nc(CCC(=O)N(Cc2ccccc2)Cc2ccccc2)c1CC`, the growth inhibition is -18.1%.
In the case of `COC1OC(CO)C(O)C2OCCOCCOC3C(OC)OC(CO)C(O)C3OCCOCCOC12` (stereo not given), the growth inhibition is 18.5%.
Take `CCCCCCC(=O)NC(O)C(Cl)(Cl)C(C)Cl` (stereo not given): the growth inhibition was 4.1%.
On to `COc1ccc(N=C(N)N2CCCc3ccccc32)cc1`, for which the growth inhibition was 0.4%.
Regarding `CCCCCCCCCCCCCCCCCCCC/C=C/C1CC(=O)OC1=O` (stereo not given), the growth inhibition is 7.1%.
Regarding `COS(=O)(=O)Cc1ccccc1`, the growth inhibition is 8.45%.
As for `O=C1CCCNC(=O)CCCN1`, the growth inhibition is -5.9%.
As for `CCCN(CCC)CCCCCCCCN`, the growth inhibition is 16.2%.
In the case of `Brc1ccc2nc(-c3ccccc3)c3ccccc3c2c1`, the growth inhibition was -2.65%.
Then `CCCCc1noc(N)c1SCC`, with 3.7%; and `N#Cc1c(-c2ccccc2)c[nH]c1/N=C/N`, with -6.5%.
As for `C/C(N=NC(=S)N1CCCC1)=C1\C=CC=CN1O`, the growth inhibition is 22.9%.
Then `Cc1cc(C)n(C2OC(CO)C(O)C(O)C2O)c(=S)c1C#N` (stereo not given), with 35.4%; and `CCOC(=O)c1cn2ccccc2c1C(=O)OCC`, with -14.8%.
Then `CCOC(=O)C(C(=O)OCC)C(=O)c1cc(OC)c(OC)c(OC)c1`, with 6.5%; and `CN(C)C(=O)c1ccccc1`, with 1.55%.
Consider `C=C1C(=O)OC2CC(C)C3CC(O)OC(OCC)C3(C)CC12` (stereo not given), for which the growth inhibition is -16.8%.
In the case of `COc1ccc(C(=O)c2ccccc2)c(OC(=O)Nc2ccc(Cl)cc2)c1`, the growth inhibition is 16.6%.
In the case of `Cc1nnc2sc(Cl)nn12`, the growth inhibition is 22.8%.
With `COc1cc(C(C)Cl)ccc1OC(=O)c1ccccc1` (stereo not given), the growth inhibition was 4.5%.
For `CN(C)CCCNC=O`, the growth inhibition is 23.6%.
For the compound `CC1CC[N-]C(N)N1.CC1CC[N-]C(N)N1.[Cl][Pd][Cl]` (stereo not given), the growth inhibition was -7.1%.
